Measurements from the antibiotic and cytotoxicity screens of Wong et al. (2023).
Screen size: about 39,000 compounds; about 3,300 (8.5%) were called active. The list comes from a sample in which actives are over-represented; it also holds similar structures and randomly drawn compounds.

System: HepG2
Experiment: cytotoxicity call (relative viability < 0.9)
Settings: 10 µM

| SMILES | cytotoxicity call |
| --- | --- |
| COc1cc2c(cc1OC)CN(CCc1ccc(NC(=O)c3cccc4c(=O)c5cccc(OC)c5[nH]c34)cc1)CC2 | inactive |
| C[C@H]1CN([C@@H](C)CO)C(=O)CCCn2nncc2CO[C@@H]1CN(C)C(=O)c1cc(-c2ccccc2)on1 | inactive |
| CO[C@H]1CN(C)C(=O)c2cc(NC(=O)CC(F)(F)F)ccc2OC[C@H](C)N(C(=O)C2CCOCC2)C[C@@H]1C | inactive |
| COC1(NC(=O)CSCC#N)C(=O)N2C(C(=O)[O-])=C(CSc3nnnn3C)CSC21.[Na+] (centres undefined) | inactive |
| C[C@@H]1CCCCO[C@H](CN(C)Cc2ccc3c(c2)OCO3)[C@H](C)CN([C@H](C)CO)C(=O)c2cc(NC(=O)NC3CCCCC3)ccc2O1 | inactive |
| C[C@@H]1CCCCO[C@H](CN(C)CC2CCCCC2)[C@@H](C)CN([C@H](C)CO)C(=O)c2cc(NC(=O)Nc3cccc4ccccc34)ccc2O1 | active |
| C=CCN1C(=O)[C@@]2(O[C@H](CCOC(=O)NCCCCCC(=O)NO)[C@@H]([Si](C)(C)c3ccc(OC)cc3)[C@@H]2C)c2cc(I)ccc21 | inactive |
| C[C@H](CO)N1C[C@H](C)[C@H](CN(C)Cc2ccc(Oc3ccccc3)cc2)Oc2c(NC(=O)NC3CCCCC3)cccc2C1=O | active |
| CCOn1ccnc1 | inactive |
| C[C@@H]1CN([C@H](C)CO)C(=O)c2cc(NC(=O)CCN3CCOCC3)ccc2O[C@@H]1CN(C)S(=O)(=O)c1ccc(F)cc1 | inactive |
| N[C@H](C(=O)O)c1ccc(C(=O)O)c(O)c1 | inactive |
| C[C@H]1CN([C@@H](C)CO)C(=O)c2cc(NC(=O)Nc3cccc4ccccc34)ccc2O[C@H]1CN(C)C(=O)Nc1ccccc1 | active |
| C=CCC[C@H](Cc1ccc(F)cc1)C(=O)OC[C@H](Cc1c[nH]c2ccccc12)NC(=O)[C@@H](CC=C)CC(=O)N[C@@H](CO)Cc1ccccc1 | active |
| CC(C)NC(=O)Nc1ccc2c(c1)C(=O)N([C@H](C)CO)C[C@H](C)[C@H](CN(C)C(=O)Nc1cccc3ccccc13)OCCCC[C@H](C)O2 | active |
| O=C(Oc1ccc(C2CCCCC2)cc1)c1cccs1 | inactive |
| C[C@@H]1CN([C@@H](C)CO)C(=O)c2cc(NC(=O)CCC(F)(F)F)ccc2O[C@@H](C)CCCCO[C@@H]1CN(C)S(=O)(=O)c1ccc(Cl)cc1 | inactive |
| C[C@@H]1CCCCO[C@H](CN(C)Cc2ccc(C(=O)O)cc2)[C@H](C)CN([C@H](C)CO)C(=O)c2cc(NS(=O)(=O)c3ccc(F)cc3)ccc2O1 | inactive |
| COc1cccc(NC(=O)N(C)C[C@H]2Oc3cc(C#Cc4ccncc4)ccc3S(=O)(=O)N([C@H](C)CO)C[C@@H]2C)c1 | active |
| NC(=O)NCC#Cc1ccc2c(c1)[C@]1(C(=O)N2)[C@H](c2ccccc2OCCO)N2[C@H](c3ccccc3)[C@H](c3ccccc3)OC(=O)[C@H]2[C@@H]1C(=O)O | inactive |
| CCCCC(CC)CN1CN(CC(CC)CCCC)CC(C)(N)C1 (centres undefined) | active |
| COc1ccc(NC(=O)Nc2cccc3c2O[C@H](CN(C)Cc2ccc(Oc4ccccc4)cc2)[C@@H](C)CN([C@@H](C)CO)C3=O)cc1 | inactive |
| C[C@@H]1CN([C@@H](C)CO)C(=O)c2cccc(NS(=O)(=O)c3ccc(Cl)cc3)c2O[C@H]1CN(C)Cc1ccc(-c2ccccc2)cc1 | inactive |
| C[C@H]1CN([C@@H](C)CO)C(=O)c2cc(NS(=O)(=O)c3cn(C)cn3)ccc2O[C@@H]1CN(C)CC1CCCCC1 | inactive |

| SMILES | cytotoxicity call |
| --- | --- |
| CC(C)NCC(O)COc1cccc2[nH]ccc12 (centres undefined) | inactive |
| CCOC(=O)c1c[nH][nH]c1=O | inactive |
| C[C@H]1CN([C@@H](C)CO)S(=O)(=O)c2ccc(C#CC3(O)CCCC3)cc2O[C@H]1CN(C)C(=O)c1ccncc1 | inactive |
| CC(C)(C)[S@@+]([O-])N1Cc2cc(C(=O)NCc3ccc4c(c3)OCO4)nc(-c3ccc(-c4ccccc4)cc3)c2[C@H]1CCO | inactive |
| C[C@H](CO)N1C[C@H](C)[C@H](CN(C)S(=O)(=O)c2cn(C)cn2)Oc2ccc(N(C)C)cc2CC1=O | inactive |
| C[C@H](CO)N1C[C@H](C)[C@H](CN(C)S(C)(=O)=O)Oc2ccc(NC(=O)Cc3ccccc3)cc2C1=O | inactive |
| C/N=C1\S[C@@H](CC(=O)NC(C)C)C(=O)N1C | inactive |
| Cc1ccc(S(=O)(=O)N(C)C[C@@H]2Oc3ncc(C#CCC(C)C)cc3C(=O)N([C@H](C)CO)C[C@H]2C)cc1 | inactive |
| CC(=O)N1CCC(C(=O)N2CCC(n3cc(C(C)(C)N)nn3)CC2)CC1 | inactive |
| C[C@@H]1CN([C@H](C)CO)C(=O)c2cccc(NS(=O)(=O)c3ccc(F)cc3)c2O[C@H]1CN(C)S(=O)(=O)c1ccccc1 | inactive |
| COc1ccc(CN(C)C[C@@H]2Oc3c(NC(=O)c4ccc(-c5nccs5)cc4)cccc3C(=O)N([C@H](C)CO)C[C@@H]2C)cc1 | inactive |
| C=C[C@@H]1C[C@]1(NC(=O)[C@@H]1C[C@@H]2CN1C(=O)[C@H](C(C)(C)C)NC(=O)O[C@@H]1C[C@H]1CCCCCc1nc3ccc(OC)cc3nc1O2)C(=O)NS(=O)(=O)C1CC1 | inactive |
| C[C@@H]1CN([C@H](C)CO)C(=O)c2cccc(NC(=O)Nc3ccc(F)cc3)c2O[C@@H]1CN(C)Cc1ccc(C(F)(F)F)cc1 | inactive |
| Cc1noc(C)c1S(=O)(=O)Nc1ccc2c(c1)C(=O)N([C@@H](C)CO)C[C@@H](C)[C@H](CN(C)S(=O)(=O)c1ccc(Cl)cc1)O2 | inactive |
| COc1ccc(NC(=O)Nc2ccc3c(c2)CC(=O)N([C@@H](C)CO)C[C@H](C)[C@@H](CN(C)Cc2ccc(Cl)c(Cl)c2)O3)cc1 | active |
| CC(=O)O[C@H]1[C@H](O)[C@H](O)[C@H](O[C@@H]2[C@@H](Oc3cc(O)c4c(=O)cc(-c5ccc(O)c(O)c5)oc4c3)O[C@@H](C(=O)O)[C@H](O)[C@@H]2O)O[C@@H]1C | inactive |
| C[C@@H]1CN([C@@H](C)CO)C(=O)c2c(c3ccccc3n2C)-c2ccccc2CO[C@@H]1CN(C)C(=O)NC1CCCCC1 | inactive |
| COc1ccc(C(=O)Nc2ccc(CN3C(=O)[C@]4(O[C@H](CC(=O)N5Cc6ccccc6C[C@H]5CO)[C@@H]([Si](C)(C)c5ccc(OC)cc5)[C@@H]4C)c4ccccc43)cc2)cc1 | active |
| Cc1ccc(S(=O)(=O)N(C)C[C@H]2Oc3ccc(NC(=O)C4CC4)cc3CC(=O)N([C@@H](C)CO)C[C@@H]2C)cc1 | inactive |
| Cl.Cl.OCCOCCN1CCN(C(c2ccccc2)c2ccc(Cl)cc2)CC1 (centres undefined) | inactive |
| CC(C)NCC(O)COc1ccc(CC(N)=O)cc1 (centres undefined) | inactive |
| Cc1noc(C)c1S(=O)(=O)N(C)C[C@H]1Oc2c(NC(=O)c3cnccn3)cccc2C(=O)N([C@H](C)CO)C[C@H]1C | inactive |
| C[C@H](CO)N1C[C@H](C)[C@H](CN(C)Cc2ccc(C(=O)O)cc2)OCCCC[C@H](C)Oc2ccc(NC(=O)NC3CCCCC3)cc2C1=O | inactive |
